# ChEMBL document CHEMBL5606460, “ASAP - DENV-2 NS2B-NS3 protease fluorescence single point” (2024)
# The whole screen tested about 2,000 compounds, of which about 110 (5.5%) showed an effect of 50% or more. Only a selection was taken, and strong results are over-represented in it overall.
# Target: Genome polyprotein (dengue virus type 2) (UniProt P29990)
# [1] = Thailand/16681/1984, Concentration 25.0 uM, Number of replicates 1.0
smiles,measurement,setting,value
COc1ccc(S(=O)(=O)N2CCC(C(=O)Nc3nc4ccccc4s3)CC2)cc1,inhibition,"Thailand/16681/1984, Concentration 49.5 uM, Number of replicates 2.0, Standard deviation 1.3648800018415175 %",2.28%
same,inhibition,"Thailand/16681/1984, Concentration 99.01 uM, Number of replicates 2.0, Standard deviation 0.35874487080545164 %",4.97%
same,inhibition,"Thailand/16681/1984, Concentration 198.0 uM, Number of replicates 2.0, Standard deviation 3.7738315130637563 %",5.55%
COc1ccc(S(=O)(=O)n2nc(OC(=O)c3cccc(-c4ccccc4Cl)c3)cc2N)cc1,inhibition,"Thailand/16681/1984, Concentration 49.5 uM, Number of replicates 2.0, Standard deviation 1.4490153953002987 %",18.8%
same,inhibition,"Thailand/16681/1984, Concentration 99.01 uM, Number of replicates 2.0, Standard deviation 0.6098804079928887 %",22.4%
same,inhibition,"Thailand/16681/1984, Concentration 198.0 uM, Number of replicates 2.0, Standard deviation 5.725656788050292 %",25.3%
CCCC[C@H](N)C(=O)N[C@@H](C(=O)NCc1ccc(C(N)=O)cc1)c1ccc(OCc2ccccc2)cc1,inhibition,"Thailand/16681/1984, Concentration 49.5 uM, Number of replicates 2.0, Standard deviation 0.45534308736890416 %",-4.77%
same,inhibition,"Thailand/16681/1984, Concentration 99.01 uM, Number of replicates 2.0, Standard deviation 0.9591594337975816 %",6.09%
same,inhibition,"Thailand/16681/1984, Concentration 198.0 uM, Number of replicates 2.0, Standard deviation 4.328590586700157 %",82.3%
NC(=O)c1ccc(CNC(=O)c2ccc(OCc3ccccc3)cc2)cc1,inhibition,"Thailand/16681/1984, Concentration 49.5 uM, Number of replicates 2.0, Standard deviation 3.419970703357444 %",-0.579%
same,inhibition,"Thailand/16681/1984, Concentration 99.01 uM, Number of replicates 2.0, Standard deviation 3.9573061855257445 %",-0.365%
same,inhibition,"Thailand/16681/1984, Concentration 198.0 uM, Number of replicates 2.0, Standard deviation 3.324054675683989 %",-1.19%
CCCC[C@H](N)C(=O)N[C@H](C(=O)NCc1ccc(C(N)=O)cc1)c1ccc(OCc2ccccc2)cc1,inhibition,"Thailand/16681/1984, Concentration 49.5 uM, Number of replicates 2.0, Standard deviation 0.2650581585371317 %",-6.18%
same,inhibition,"Thailand/16681/1984, Concentration 99.01 uM, Number of replicates 2.0, Standard deviation 5.609533791033077 %",63.5%
same,inhibition,"Thailand/16681/1984, Concentration 198.0 uM, Number of replicates 2.0, Standard deviation 0.01804559465842439 %",99.8%
CCCCCC(=O)N[C@H](C(=O)Nc1ccc(C(N)=O)cc1)c1ccc(OCc2ccccc2)cc1,inhibition,"Thailand/16681/1984, Concentration 49.5 uM, Number of replicates 2.0, Standard deviation 0.6010644427830669 %",0.424%
same,inhibition,"Thailand/16681/1984, Concentration 99.01 uM, Number of replicates 2.0, Standard deviation 0.8411278167455505 %",0.131%
same,inhibition,"Thailand/16681/1984, Concentration 198.0 uM, Number of replicates 2.0, Standard deviation 0.2400633914962311 %",-0.732%
NC(=O)c1ccc(CNC(=O)NCc2ccc(OCc3ccccc3)cc2)cc1,inhibition,"Thailand/16681/1984, Concentration 49.5 uM, Number of replicates 2.0, Standard deviation 0.6584955649548859 %",-0.275%
same,inhibition,"Thailand/16681/1984, Concentration 99.01 uM, Number of replicates 2.0, Standard deviation 0.579227797958503 %",0.348%
same,inhibition,"Thailand/16681/1984, Concentration 198.0 uM, Number of replicates 2.0, Standard deviation 0.34476708449941224 %",-0.309%
C[C@@H](NCc1ccc(C(N)=O)cc1)c1ccc(OCc2ccccc2)cc1,inhibition,"Thailand/16681/1984, Concentration 49.5 uM, Number of replicates 2.0, Standard deviation 1.6752456853530722 %",0.14%
same,inhibition,"Thailand/16681/1984, Concentration 99.01 uM, Number of replicates 2.0, Standard deviation 1.116678580733439 %",0.358%
same,inhibition,"Thailand/16681/1984, Concentration 198.0 uM, Number of replicates 2.0, Standard deviation 0.6068608391781741 %",-0.175%
COc1ccccc1C1CCN(C(=O)C2CCN(c3ccc(C=O)cc3)CC2)CC1,inhibition,[1],12.3%
CN(C)Cc1ccc(C(=O)Nc2cc(Cl)cc(C(=O)NC(C)(C)CO)c2)[nH]1,inhibition,"Thailand/16681/1984, Concentration 49.5 uM, Number of replicates 2.0, Standard deviation 0.5051399787428742 %",0.205%
same,inhibition,"Thailand/16681/1984, Concentration 99.01 uM, Number of replicates 2.0, Standard deviation 1.5521383022614499 %",0.663%
same,inhibition,"Thailand/16681/1984, Concentration 198.0 uM, Number of replicates 2.0, Standard deviation 0.5964116239079592 %",5.64%
CCN(Cc1cc(Br)ccc1F)C(=O)C1CCN(c2ccc(C=O)cc2)CC1,inhibition,[1],15.9%
Cc1cc(N)c2c(Cl)ccc(Cl)c2n1,inhibition,"Thailand/16681/1984, Concentration 49.95 uM, Number of replicates 2.0, Standard deviation 8.427681720895945 %",-5.26%
same,inhibition,"Thailand/16681/1984, Concentration 99.9 uM, Number of replicates 2.0, Standard deviation 7.565581927359314 %",-3.92%
Cc1cc(Cl)c2cccc(N)c2n1,inhibition,"Thailand/16681/1984, Concentration 49.95 uM, Number of replicates 2.0, Standard deviation 0.6589137143756747 %",13.5%
same,inhibition,"Thailand/16681/1984, Concentration 99.9 uM, Number of replicates 2.0, Standard deviation 0.20071745394997703 %",27.6%
Cc1cc(Cl)c2c(N)ccc(C)c2n1,inhibition,"Thailand/16681/1984, Concentration 49.95 uM, Number of replicates 2.0, Standard deviation 5.268842944255752 %",34.7%
same,inhibition,"Thailand/16681/1984, Concentration 99.9 uM, Number of replicates 2.0, Standard deviation 0.5758298004935433 %",94.7%
Cc1cc(CO)c2cccc(Cc3cccc(NC(=O)c4cnn(Cc5c(C)noc5C)c4)c3)c2n1,inhibition,"Thailand/16681/1984, Concentration 49.95 uM, Number of replicates 2.0, Standard deviation 1.4870028556253494 %",-3.7%
same,inhibition,"Thailand/16681/1984, Concentration 99.9 uM, Number of replicates 2.0, Standard deviation 1.816697484259061 %",-0.8%
O=C(Nc1cccc(O)c1)c1cccc(OCc2c(Cl)cccc2Cl)c1,inhibition,"Thailand/16681/1984, Concentration 49.5 uM, Number of replicates 2.0, Standard deviation 2.2599777431890864 %",6.58%
same,inhibition,"Thailand/16681/1984, Concentration 99.01 uM, Number of replicates 2.0, Standard deviation 0.8121141369648937 %",8.41%
same,inhibition,"Thailand/16681/1984, Concentration 198.0 uM, Number of replicates 2.0, Standard deviation 0.4931997238761773 %",11.9%
O=C(O)c1cccc(NC(=O)c2cccc(OCc3c(Cl)cccc3Cl)c2)c1,inhibition,"Thailand/16681/1984, Concentration 49.5 uM, Number of replicates 2.0, Standard deviation 0.517131041635451 %",14.9%
same,inhibition,"Thailand/16681/1984, Concentration 99.01 uM, Number of replicates 2.0, Standard deviation 0.3657402361338958 %",47.1%
same,inhibition,"Thailand/16681/1984, Concentration 198.0 uM, Number of replicates 2.0, Standard deviation 0.23203020217005468 %",92.1%
O=C(Nc1ccc(O)cc1)c1cccc(OCc2c(Cl)cccc2Cl)c1,inhibition,"Thailand/16681/1984, Concentration 49.5 uM, Number of replicates 2.0, Standard deviation 0.38856258601515087 %",5.85%
same,inhibition,"Thailand/16681/1984, Concentration 99.01 uM, Number of replicates 2.0, Standard deviation 1.1651546847054868 %",9.28%
same,inhibition,"Thailand/16681/1984, Concentration 198.0 uM, Number of replicates 2.0, Standard deviation 0.8272279968409002 %",12.6%
Cc1cc(CO)c2cccc(Cc3cccc(NC(=O)[C@@H]4CC(=O)CCN4)c3)c2n1,inhibition,"Thailand/16681/1984, Concentration 49.95 uM, Number of replicates 2.0, Standard deviation 0.827370284601473 %",15.8%
same,inhibition,"Thailand/16681/1984, Concentration 99.9 uM, Number of replicates 2.0, Standard deviation 0.7401310286309556 %",32.9%
NCc1cccc(NC(=O)[C@@H](NC(=O)OCc2ccccc2)c2ccc(Br)cc2)c1,inhibition,"Thailand/16681/1984, Concentration 49.5 uM, Number of replicates 2.0, Standard deviation 0.0939294781157427 %",-4.11%
same,inhibition,"Thailand/16681/1984, Concentration 99.01 uM, Number of replicates 2.0, Standard deviation 0.02096957442071617 %",99.8%
same,inhibition,"Thailand/16681/1984, Concentration 198.0 uM, Number of replicates 2.0, Standard deviation 0.044447729264800756 %",99.8%
NCc1cccc(NC(=O)[C@@H](CCC(N)=O)NC(=O)OCc2ccccc2)c1,inhibition,"Thailand/16681/1984, Concentration 49.5 uM, Number of replicates 2.0, Standard deviation 0.6750820884014238 %",-3.1%
same,inhibition,"Thailand/16681/1984, Concentration 99.01 uM, Number of replicates 2.0, Standard deviation 2.465072002477128 %",-1.7%
same,inhibition,"Thailand/16681/1984, Concentration 198.0 uM, Number of replicates 2.0, Standard deviation 2.5897319885400165 %",-0.981%
NCc1cccc(NC(=O)Cc2ccc(OCc3ccccc3)cc2)c1,inhibition,"Thailand/16681/1984, Concentration 49.5 uM, Number of replicates 2.0, Standard deviation 0.3616312555788717 %",-3.09%
same,inhibition,"Thailand/16681/1984, Concentration 99.01 uM, Number of replicates 2.0, Standard deviation 0.27421312838327405 %",-2.89%
same,inhibition,"Thailand/16681/1984, Concentration 198.0 uM, Number of replicates 2.0, Standard deviation 0.0354621897496722 %",-1.31%
CCCCCC(=O)N[C@H](C(=O)NCc1cccc(CN)c1)c1ccc(OCc2ccccc2)cc1,inhibition,"Thailand/16681/1984, Concentration 49.5 uM, Number of replicates 2.0, Standard deviation 0.6286197397778024 %",-3.44%
same,inhibition,"Thailand/16681/1984, Concentration 99.01 uM, Number of replicates 2.0, Standard deviation 10.030102962525104 %",65.8%
same,inhibition,"Thailand/16681/1984, Concentration 198.0 uM, Number of replicates 2.0, Standard deviation 0.2962336766184579 %",98.7%
